# Laboratory results published in the supplement of paper PMC9897528.
# Values without a mark were called inactive.
# Tested on: Scedosporium aurantiacum CBS 136046
# Assay: growth inhibition relative to DMSO control (OD600); higher = more antifungal activity, active = 80 or more; extreme values may be limits of the assay
# Details: 5 µM; 72 h; 37 °C
# 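Also: conidia screened in RPMI 1640 medium under 5% CO2, growth read by spectrophotometer, medium with 0.5% DMSO serving as the untreated reference.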
row,Structure (SMILES),growth inhibition
1,C=C(C)n1c(=O)n(Cc2ccccc2C)c2ccccc21,21.5%
2,NCCCc1ccccc1C(=O)Nc1ncc([N+](=O)O)s1,0%
3,O=C(N[C@H](Cc1cccc2ccccc12)C(=O)NCCc1c[nH]cn1)C1Cc2ccccc2C1,2.31%
4,O=C(O)c1cc(-c2ccc(Br)cc2)nc2ccc(Cl)cc12,15.5%
5,Oc1ccc2[nH]c(-c3ccccc3)nc2c1,26.7%
6,CCCCCc1ccc(C(=O)NCCn2cc(CCCCCc3c[nH]c(N)n3)nn2)cc1,46%
7,Nc1nc(O)c2ncn([C@@H]3O[C@H](CO)[C@@H](O)[C@H]3F)c2n1,17.4%
8,CS(=O)(=O)c1ccc(Oc2ccc(Cl)cc2)cc1,15.2%
9,COc1cc(Cc2cnc(N)nc2N)cc(OC)c1OC,0.169%
10,CN1CCN(c2ccc3[nH]c(-c4ccc5[nH]c(-c6ccc(O)cc6)nc5c4)nc3c2)CC1,11.7%
11,Cc1onc(-c2ccccc2)c1-c1ccc(S(N)(=O)=O)cc1,41.2%
12,CCCCN1C[C@H](O)[C@@H](O)[C@H](O)[C@H]1CO,3.51%
13,O=C(Nc1[nH]c(=O)ncc1F)c1ccccc1,5.77%
14,C=C[C@]1(C)C[C@@H](OC(=O)CS[C@@H]2C[C@H]3CC[C@@H](C2)N3C)[C@]2(C)[C@H](C)CC[C@]3(CCC(=O)[C@H]32)[C@@H](C)[C@@H]1O,35.7%
15,CC1(C)[C@H](C(=O)O)N2C(=O)C[C@H]2S1(=O)=O,0%
16,Cc1nc2ccc(Cl)cc2c(-c2ccccc2)c1CC(=O)O,14.2%
17,CC(C)=CCC/C(C)=C/CNCCNC1C2CC3CC(C2)CC1C3 (stereo not drawn),61.4%
18,Nc1nc(=O)[nH]cc1F,0.0511%
19,CC(Oc1ccc(Cl)cc1Cl)C(=O)NCc1ccc2c(c1)OCO2 (stereo not drawn),17.5%

row,Structure (SMILES),growth inhibition
1,Oc1cc(-c2cccc3ccccc23)[nH]n1,7.34%
2,COc1ccccc1NC(=O)c1ccccc1Sc1ccc([N+](=O)[O-])cc1,22.6%
3,COc1ccc(C2CNC(=O)C2)cc1OC1CCCC1 (stereo not drawn),16.6%
4,O=C(O)[C@H]1C2CCC(CC2)[C@@H]1Nc1nc(-c2c[nH]c3ncc(F)cc23)ncc1F,10.2%
5,COc1cc(NC(=O)CN2C(=O)NC(c3ccccc3)(c3ccccc3)C2=O)cc(OC)c1,0%
6,CCc1nc(N)nc(N)c1C#CCc1ccccc1,30.8%
7,O=C(/C=C/n1cnc(-c2cc(C(F)(F)F)cc(C(F)(F)F)c2)n1)NNc1cnccn1,26.3%
8,Nc1nc(-c2ccccc2)nc2[nH]nc(Nc3ccc(C(F)(F)F)cc3)c12,16.5%
9,CC(Cc1ccccc1)C(=O)Nc1ccc(Cl)cc1C(=O)O (stereo not drawn),0%
10,CC(C)(C)c1ccc(C(=O)NC(=O)N2CCCc3ccccc32)cc1,0.0285%
11,CCOC(=O)/C=C/[C@H](C[C@@H]1CCNC1=O)NC(=O)[C@@H](CC(=O)[C@@H](NC(=O)c1cc(C)on1)C(C)C)Cc1ccc(F)cc1,1.27%
12,CC(=O)Oc1ccccc1C(=O)Nc1ncc([N+](=O)[O-])s1,12.7%
13,NCc1ccc(S(N)(=O)=O)cc1,9.4%
14,O=C(Nc1ccccc1C(=O)O)c1cccc(Oc2ccccc2)c1,0.169%
15,CC1CCc2c(N3CCC(O)CC3)c(F)cc3c(=O)c(C(=O)O)cn1c23 (stereo not drawn),16.2%
16,COc1ccc2nc(-c3ccccc3)cc(O)c2c1,17.5%
17,Nc1nc2c(ncn2COCCO)c(=O)[nH]1,11.1%
18,N#C/C(=C1/SC[C@H](c2ccc(Cl)cc2Cl)S1)n1ccnc1,85.6% (active)
19,O=C(Nc1nnc(-c2ccc(Cl)cc2)o1)c1ccc(F)cc1,48.5%
